For 40 sequences, PBM binding z-score results are on record in the supplement of paper PMC6555819.

This experiment relates to LXRb:RXRa (NR concentration 270 nM, RXRa partner concentration 90 nM). Briefly: PBM binding z-score (relative to random genomic background probes); higher = stronger binding; sequences stand for … in GC…GCGATTGACAGCGTAGAATGAAGG
The method in brief:
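Probes were double-stranded and carried 34-nt variable regions with direct-repeat seeds, single-nucleotide variants, half-site ablations and random human genomic background sequences, printed on custom Agilent 4×180K protein-binding microarrays. Arrays were incubated 1 h with ligand-free nuclear receptor dimers in PBS pH 7.4, 2% milk, 0.02% Triton X-100, 1 mM DTT, 0.2 mg/mL BSA and 0.4 mg/ml salmon testes DNA. Antibodies against each partner (one per run) detected binding, and scanned fluorescence was regression-normalized. Binding z-scores use the random background probes as reference.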
In turn, TCTTGTAGATCAAGCAGGTTAGGAAAGCCTGAGT gave a PBM binding z-score of -0.145. ATCTCTAGGTAGAGTTCAGTGAAAGATCGATAGA returned a PBM binding z-score of 1.2. GCTTGTAGAGCAAGGTTAAGAAAGACTAAGCTAA: the PBM binding z-score was found to be 0.174. The figure for CAAACTAGGTCAAATGTCAAAGTCGAGCCAACCA is 3.78; for TCATATAGGTATAGGTGAAAGTCGAACGATATGA it is 0.177; for CAAACTAGGTCAAGAGATCAAAGTCCGCTTCCCG it is 1.95. The value for CCTGCTAGGTCAATCGTCAGCTAAAGCAGCTCGC was 1.57; that for CGTCAAAGTTCAAGGTAACGTGACAGAAAGCAGC was 3.27; that for ATCGAAACGTCGAGGTGAGTATAGAGAAAGGGAA was -0.525.

Sequence AGCGAAAGGTCGTGAGGTGAGTATACAGAAAGGC had a PBM binding z-score of 3.17.

CGAACTAGGGCATTGACAGGACAGTGAATAGTAA registered a PBM binding z-score of -0.0451.

Turning to CGGACTGGGGCAAGGTTACCATAACGCACAGCCA, the PBM binding z-score came out at 1.05. The value for AGCATGAGGTTACCAAAGATCAGGGAAACGCTTG was 3.13; that for CTAGCAAGGTGAACAAGGTCGTTGATTACTATTC was 1.45.

Sequence CTACTAAGGTGAACAAGGTCGTTGATTACTATTC registered a PBM binding z-score of 2.02. The value for CGTCCAAGGTCAAAGTTCAGTGAAGAGATGACGG was 5.48.

On to TCTTGTAGATCAATAGAGGGTAAGAAAGTGCGCT, for which the PBM binding z-score amounted to 0.517. With ATCGAAAGGTCGTGAGGTGCGTATACAGAAAGGC, the PBM binding z-score amounted to 2.99. CCTATTAGTTGAGCATAAGGGCAACCGAAGCTCG: the PBM binding z-score was -0.0125. For TCTTGTAGATCAACAGGAGGTTAAAAAAGATCGA, the PBM binding z-score is 1.34.

In the case of TGAATGAGGTTAAAGTTCAGGGAACGTGGCGTCG, the PBM binding z-score came out at 3.68. The figure for ATCTCTAGGTAAGACTCAATTCAGTGAAGAACGC is 0.00858; for AGTCAAAGTTCATCTAGGTAACGTATGATATGCT it is 3.77. As to GCTATTAGTAGAAAGGGCAACCGAATGATTCTCG, the PBM binding z-score worked out at 0.187. The value for ATCCAAAGGTCGAAGGTGAGTATACCCACCCGAA was 3.2. The figure for TGAATGAGGTTATATGATCAGGGAACGTTGCAAA is 1.25; for CCTAGTTGGTCAGAAGGTCACACACCGGATATGA it is 3.36.

In turn, ATCTCTAGGTAAAAGTTCAGTGAATCCCGAGGAT came in with a PBM binding z-score of 1.12.

Sequence TCGAGTAGGTTAGTTGGGGCATTCAGCCAACATA yielded a PBM binding z-score of 0.412. The figure for TCTGCTAGGTCAGTTGGTCAGCTATCGAGCTGCC is 0.193; for ACAGACAGGTGATGATGGTAACTCAGGCTATCAT it is -0.166.

The sequence TAGCATAGGTCATTGGGCCAGTATAGTACGCATC showed a PBM binding z-score of 4.02. The figure for CCTACTTGGCCAAGGTCATTGATCAGTCAAAGCA is 3.87; for CCAGACAGGTGAGAAGGTCACTCAGCCTCGATTA it is 2.7. The value for ACTAGTAGTTGACTTAGGGCAACCGATACGACGC was -0.351; that for ATCTCTAGGTAAGACTCAGTTCAGTGACGAACGC was 0.467. The value for ATATATAGGTTATCGGGTCATTCAGTTTGCGCAT was 3.46. Turning to AGTCAATGTTCACTAGGTAACGTAAGATTCAGCT, the PBM binding z-score was -0.121.

ACTACTTGGTCAGCTGAGGTCACACACAATTCGG had a PBM binding z-score of 3.97.

The sequence TCTCTGAGGACACGAAAGGTCAGAGCTCGACATC displayed a PBM binding z-score of 2.98.
